Rows were chosen to be rich in hits. Some 21% of all compounds tested hit in one or more screens of this group.
Pf growth 48h = P. falciparum growth inhibition at 48 hours (one generation); 310,000 compounds, 5.9% hits; P. falciparum luciferase growth in erythrocytes, 48 h; Potency, µM (highest dose often 28.7 µM), most hits filed as inhibitors; AID 504832
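In quantitative HTS format, infected erythrocytes bearing luciferase-reporter parasites were treated for a single generation at 37 C. Luminescence after adding detection reagent served as the growth measure.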
Pf growth 96h = inhibits malaria parasite growth, 96 h | P. falciparum luciferase reporter growth, 96 h | Potency, µM (series often up to 28.7 µM), most hits filed as inhibitors | 320,000 compounds, 6.9% hits | AID 504834
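Parasite growth measured via integrated firefly luciferase reporter in P. falciparum. Infected erythrocytes at 2% hematocrit, 0.05% parasitemia final were treated 96 hours at 37 C under 5% CO2, and luminescence was read.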
CHX counter = counter-screen hit for Shiga toxin inhibitors, cycloheximide | 300,000 compounds, 12% hits | max response, % | cell reporter, cycloheximide protein synthesis inhibition counterscreen; in the data active = max response mostly above about 13%, no sharp cut-off; inactive = mostly below about 14%; also: read at 38.3 µM for the half of the compounds with a filed dose
HCV inhibitor = HCV inhibition | Huh7.5.1 HCVcc-Cre infection, luciferase reporter, 44 h | Potency, µM (top dose mostly 41.8 µM), usual class: inhibitors | 340,000 compounds, 3.4% hits | AID 651820
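A cell-based infection assay in which seeded cells (1,000 per well) receive test compound after 4 h, are inoculated with HCVcc-Cre at approximately 0.5 moi, and are incubated 44 h before luminescence detection.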
Shiga inhibitor = Shiga toxin inhibition | 290,000 compounds, 9.2% hits | inhibition, % at 38.7 µM | AID 2315 | Vero cells, Shiga toxin protein synthesis inhibition reporter; in the data active = inhibition mostly above about 28%, no sharp cut-off; inactive = mostly below about 43%
HCMV inh = inhibitors of human cytomegalovirus | HFF cells, HCMV-luciferase reporter, 72 h; stronger effect = lower value | activity change, negative = inhibition, % at 57.5 µM | 410,000 compounds, 4.5% hits | AID 1259415; in the data active = activity change below about -60%; inconclusive = no clear call, values can overlap the other calls; inactive = above about -39%
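Screen run at 2 compound doses on HFFs infected with reporter HCMV, MOI 1 PFU/cell. Luciferase activity from cell lysates at 72 h post infection gave inhibition relative to buffer-only and Salinomycin wells.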
Hits are given with their value; – = inactive; ? = inconclusive; · = no result shown; ! = not active in a repeat; [ ] = remark or other dose. Unless noted, calls follow the shape of the dose curve; as a rule, active = well fitted inhibition curve with a large enough effect; inconclusive = small, poorly fitted or top-dose-only effect, or another doubt; inactive = no such curve, though single readings can be large or run the other way.

SMILES	Pf growth 48h	Pf growth 96h	CHX counter	HCV inhibitor	Shiga inhibitor	HCMV inh
C[n+]1ccc(/C=C/c2ccccc2O)c2ccccc21	10.4µM	?	–	–	–	-97.0
O=C(CSc1c2c(nc3cc(Cl)ccc13)CCCC2)NCCN1CCOCC1	–	–	–	–	–	–
CC(C)(C)OC(=O)C[C@H]1C/C=C\C[C@H](CC(=O)NCCO)C(=O)N2CCC[C@@H]2COC1=O	·	·	·	–	·	-60.4
CCOc1ccc(S(=O)(=O)N2CCC(C(=O)OCc3cccc(OC)c3OC)CC2)cc1	9.28µM	?	·	–	·	–
CCOc1ccc(N(CC)C(=O)Cn2cnc3sc(C)c(S(=O)(=O)N4CCN(c5ncccn5)CC4)c3c2=O)cc1	·	·	·	·	·	–
CCc1ccc(OCC(=O)NC(NC(=S)Nc2ccc(Cl)cc2)C(Cl)(Cl)Cl)cc1 (stereo not drawn)	?	13.1µM	–	?	–	–
CC(C)N1CCN(Cc2cccs2)CC1CCO (stereo not drawn)	–	?	–	–	–	–
CC1CN(C(=O)N2CCC(C(=O)NCCC3=CCCCC3)CC2)c2cc(Cl)ccc2O1 (stereo not drawn)	·	·	·	·	·	–
Cc1cc(C)c2c(c1)SC1=NC(c3ccccc3)(C(F)(F)F)NC(=O)N12 (stereo not drawn)	?	–	23.7	–	–	–
Cc1ccc(NC(=O)CSc2nccn2Cc2ccc3c(c2)OCO3)c(C)c1	·	·	·	·	·	–
CCn1c2ccc(C)cc2c2n[nH]c(=S)nc21	?	–	–	–	·	–
CCCNC(=O)c1ccc2c(c1)N=C(C)c1c(C)ccc(C)c1S2	·	·	·	·	·	-102
O=C1c2ccccc2C2(c3ccc(Cl)cc3)NCCN12 (stereo not drawn)	–	13µM	–	–	–	–
O=C(c1ccccc1)C1CC=CCC1C(=O)c1ccccc1 (stereo not drawn)	·	·	·	–	·	–
CC(=O)c1cccc(NC(=O)CSc2ccc(-c3sc(C)nc3C)nn2)c1	–	13.1µM	–	?	–	–
Cc1ccc(C(=O)N2NC(c3ccccc3F)C3C(=O)N(c4cccc(C)c4)C(=O)C32)cc1 (stereo not drawn)	–	2.1µM	–	–	–	–
CCOC(=O)C1CCCN(C(=O)c2cc3c(=O)n(C)c4ccccc4c3s2)C1 (stereo not drawn)	·	·	·	·	·	–
O=C(N/N=C/c1ccc([N+](=O)[O-])o1)C1CCCC1	?	?	–	?	–	–
CCCCOc1ccc(N2CC(C(=O)NCCc3ccc(OC)c(OC)c3)CC2=O)cc1 (stereo not drawn)	–	11.7µM	–	?	–	–
COc1ccc(NS(=O)(=O)c2ccc(OC)c(N(C)S(=O)(=O)c3ccc(Cl)cc3)c2)cc1	12µM	3.7µM	–	?	–	-90
CC(C)OC(=O)COc1cc(O)c2c(=O)cc(-c3ccccc3)oc2c1	–	–	–	–	–	?
Cc1nc2ccccn2c(=O)c1NC(=O)c1ccc(C(F)(F)F)cc1	·	·	·	·	·	–
COc1ccc(SCC2CN(C)CCC2c2ccc(F)cc2)cc1 (stereo not drawn)	·	·	·	11.2µM	·	–
C#CCn1c(CCNC(=O)c2ccco2)nc2ccccc21	–	?	–	–	–	–
N/C(=N\OC(=O)COc1ccc(Cl)cc1Cl)c1ccncc1	–	–	43	?	85	–
SMILES	Pf growth 48h	Pf growth 96h	CHX counter	HCV inhibitor	Shiga inhibitor	HCMV inh
CCOC(=O)c1c(S(=O)(=O)N2CCC(C(=O)Nc3ccc(C)cc3C)CC2)c(C)n(C)c1C	·	·	·	·	·	–
Cc1c(C(=O)N2CCCC2)oc2c1-c1nn(CC(=O)NCCCOC(C)C)cc1CC2	?	–	–	–	–	?
CCC(=O)Nc1ccc(-c2nnc(SCc3ccc(C(=O)Nc4nccs4)cc3)n2CC)cc1	7.38µM	–	–	–	–	–
CCn1c(SCc2ccc(C(=O)Nc3cc(C)cc(C)c3)cc2)nnc1-c1ccncc1	?	–	–	11.2µM	–	-61.5
CCC(C)CCN1C(Nc2ccccc2)=NC[C@@H]1C (stereo partly drawn)	–	–	–	?	–	–
CC1=Nc2cc(C(=O)NCCc3ccccc3)ccc2Sc2c(C)ccc(C)c21	·	·	·	·	·	-103
CC(CC(=O)NCc1ccc(Cl)cc1)CC1=NS(=O)(=O)c2ccccc2N1 (stereo not drawn)	·	·	·	·	·	–
COc1ccc(OCCC(=O)NCCN2CCOCC2)cc1	–	–	–	–	–	–
Cc1oc(-c2cccs2)nc1CN1CCN(C(C)C)C(CCO)C1 (stereo not drawn)	–	10µM	–	–	–	–
COC(=O)C12OCC34C(CC5C(C)=C(O)C(=O)CC5(C)C3C(O)C1O)OC(=O)C(OC(=O)C=C(C)C)C24 (stereo not drawn)	·	·	·	·	·	-98.6
CC(=O)c1ccc(NC(=O)C2=CC(c3ccc(C)cc3)=NS(=O)(=O)N2C)cc1	·	·	·	·	·	–
C/C(=N\NC(=O)CCc1ccccc1)C1C(=O)c2ccccc2C1=O	–	–	24.1	–	66.9	-87.2
Cc1nc2nc(SCC(=O)NCCCN3CCCC(C)C3)nn2c(C)c1Cc1ccccc1Cl (stereo not drawn)	13.1µM	–	–	11.2µM	–	–
O=C(Cc1csc(NC(=O)Nc2ccc(Cl)cc2)n1)NCc1ccccn1	–	–	·	?	·	–
CNC(=O)c1ccsc1NC(=O)C1CCCN1S(=O)(=O)c1cccs1 (stereo not drawn)	?	?	·	–	·	·
OC(COc1ccc(-c2ccccc2)cc1)CN1CCOCC1 (stereo not drawn)	–	–	22	·	–	·
COC(=O)C12OCC34C(CC5C(C)=C(O)C(=O)CC5(C)C3C(O)C1O)OC(=O)C(OC(=O)/C=C(\C)C(C)C)C24 (stereo not drawn)	·	·	·	?	·	-98.4
Cc1ccc(-n2nc(C)c(C(=O)Nc3cccc(C(=O)NC4CC4)c3)n2)c(C)c1	?	15µM	·	11µM	·	?
CCCc1cc(-c2n[nH]c(C(=O)OCC)c2-c2cscn2)c(O)cc1O	?	?	–	?	–	-86.8
CNC(=O)Oc1ccc2c(c1)[C@]1(C)CCN(C)[C@@H]1N2C	8.3µM	3.7µM	–	–[8.37 µM]	–	–
CC1(C)OC(C)(C)/C(=C\c2ccc(OCC(N)=O)cc2)C1=O	–	–	·	–	·	–
COCC(=O)Nc1nc(-c2ccc(C)cc2)c(C)s1	–	–	13	–	35	–
Cc1cc(SCC(=O)c2ccc(Cl)cc2)nc(=O)[nH]1	–	–	43	–	52	–
O=S1(=O)CCO[C@H]2Cc3ccccc3[C@H]2N1Cc1ccccc1F	–	–	–	–	–	–
COc1ccc(NC(=S)N=Nc2c(O)[nH]c3ccccc23)cc1	?	?	–	?	–	–
COc1cc2ccccc2cc1C(=O)Nc1ccc2oc(-c3cc(Br)ccc3Cl)nc2c1	·	·	·	·	·	–
N#Cc1ccc(C(c2nnnn2C2CCCC2)N2CCC(Cc3ccccc3)CC2)cc1 (stereo not drawn)	4.65µM	–	–	–	–	-90.5
CCc1ccc(NC(=O)C2CCN(C(=O)[C@@H]3Cc4ccccc4CN3)CC2)cc1	–	?	34	–	60	–
COCCNC(=S)N/N=C/c1ccc(-c2ccc([N+](=O)[O-])cc2)o1	–	?	–	–	–	–
